This is one part of a sample in which hits are shown more often than they occur.
ClpP mod: qHTS Assay for Activators of ClpP; ATP-dependent Clp protease proteolytic subunit (Bacillus subtilis (strain 168)), P80244; actives 1.9% (n = 340,000); purified B. subtilis ClpP, FRET peptide cleavage, 20 min; Potency, µM (titrated, usually from 57.5 µM), inactives show at the top dose activity change, negative = active; active = well fitted falling curve with a large enough effect; inconclusive = small, poorly fitted or top-dose-only effect; inactive = no such curve, though single readings can be large or run the other way; note: potency is the fitted concentration of half-maximal effect; the source files actives as falling curves though it sought activators and does not explain the sign; nearly all actives have a fitted effect of over 65% in size
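Buffer: 100 mM Tris/HCl pH8, 100 mM KCl, 0.05% low protease BSA, 2.5% glycerol, 0.01% Tween-20. ClpP 10 microg/mL final; 20 min RT; delta FRET normalized to ADEP and DMSO controls.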
RGS4 inh: Inhibitors of Regulator of G Protein Signaling (RGS) 4: qHTS; actives 0.039% (n = 390,000); Transcreener GDP fluorescence polarization, RGS4-accelerated GTP hydrolysis; Potency, µM (highest dose often 114 µM), for inactives: at the highest dose activity change, negative = inhibition, usual class: inhibitors; note: potency is the fitted concentration of half-maximal effect; % is set by controls: 0 for no effect and ±100 for the full control effect; nearly all actives have a fitted effect of over 75% in size
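MLSMR compounds (23 nl, pin-transferred) preincubated 10 min at room temperature with a 500nM (2x) first reagent, then RGS4 at 900nM (2x) plus Transcreener GDP mix added; fluorescence polarization (620/688 nm) read before and after 90 min at 30 °C.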
mIDH1 inhibitor: qHTS for Inhibitors of mutant isocitrate dehydrogenase 1 (IDH1): qHTS | Potency, µM (doses to about 76.6 µM), for the others: top-dose activity change, negative = inhibition, actives largely listed as inhibitors | actives 0.093% (n = 390,000) | IDH1-R132H enzyme, NADPH consumption, diaphorase/resazurin fluorescence; note: potency is the fitted concentration of half-maximal effect; % is set by controls: 0 for no effect and ±100 for the full control effect; nearly all actives have a fitted effect of over 65% in size
Target sequence (O75874 whole entry R132H, stated change not applied): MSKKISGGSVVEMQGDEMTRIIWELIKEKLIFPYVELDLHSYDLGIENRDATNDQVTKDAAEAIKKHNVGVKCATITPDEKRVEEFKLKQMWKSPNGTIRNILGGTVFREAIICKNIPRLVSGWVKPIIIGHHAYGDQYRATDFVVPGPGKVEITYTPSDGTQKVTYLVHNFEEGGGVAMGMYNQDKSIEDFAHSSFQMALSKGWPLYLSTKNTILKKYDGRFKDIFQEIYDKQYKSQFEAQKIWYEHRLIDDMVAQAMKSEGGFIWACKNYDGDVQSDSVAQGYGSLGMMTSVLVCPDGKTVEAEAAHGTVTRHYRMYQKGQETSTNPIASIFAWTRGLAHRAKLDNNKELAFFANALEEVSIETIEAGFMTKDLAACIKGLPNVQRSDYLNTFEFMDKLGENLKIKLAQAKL
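IDH1-R132H (0.5 ug/mL) preincubated 30 min with compound, then NADPH (0.016 mM) and alpha-KG (2 mM) added; 80 min at RT, pH 7.5. Remaining NADPH coupled via diaphorase/resazurin to fluorescence (540/590 nm); concentration-response curves normalized to no-enzyme control.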
LDHA block: qHTS assay for inhibitors of human lactate dehydrogenase. L-lactate dehydrogenase A chain (Homo sapiens), P00338. purified LDHA, NADH/diaphorase-resazurin fluorescence; hits give low values. activity change, % (values are at about 110 or 230 µM). actives 0.15% (n = 480,000). AID 1347041, 2019; in the data active = activity change below about -30%; inconclusive = mostly about -25% to -30%;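 note: plate controls were DMSO wells for no effect and wells without enzyme for full effect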
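Enzyme activity of human lactate dehydrogenase 5 (2 nM; 0.06 mM NADH, 0.2 mM pyruvate, 5 min, RT) is measured via a resazurin/diaphorase fluorescence readout of residual NADH.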
Mito fusion act: qHTS Assay for Small Molecule Inhibitors of Mitochondrial Division or Activators of Mitochondrial Fusion | AID 485298, 2010 | Potency, µM (series often up to 46.1 µM), without a hit: at the top dose growth rescue (activation), most hits filed as activators | S. cerevisiae fusion-defective mutant growth rescue, CellTiterGlo 48 h | actives 0.23% (n = 320,000); note: potency is the fitted concentration of half-maximal effect; % of control where 0% means no effect; nearly all actives have a fitted effect of over 45% in size
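Luminescent cell viability in 1536-well qHTS format served as the measure of rescued growth in ts fusion-mutant S. cerevisiae cultured on non-fermentable YPEG for 48 hours at 37C.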
S-ASM inh: Inhibitors of Secretory Acid Sphingomyelinase (S-ASM): qHTS; placental ASM, HMU-PC fluorogenic substrate, 60 min; AID 504937, 2011; Potency, µM (highest dose often 57.5 µM), inactives show at the top dose activity change, negative = inhibition, hits mostly inhibitors; actives 0.006% (n = 340,000); Sphingomyelin phosphodiesterase (Homo sapiens), P17405; note: potency is the fitted concentration of half-maximal effect
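Steps: dispense placental human ASM, pin compound, wait 10 min at room temperature, add HMU-PC0 substrate at 9 uM final, incubate 60 min at 37 °C, add stop solution raising pH to 10, read fluorescence.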
Resorufin autofl: qHTS for Inhibitors of mutant isocitrate dehydrogenase 1 (IDH1): Cherrypicks Autofluorescence Interference. inhibition of signal, % at 51.2 µM. 750 tested, under 10 active. Resorufin detection reagent fluorescence interference, cell-free. shares compounds with mIDH1 inhibitor;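 note: 0% = wells with normal resorufin and full inhibition = wells lacking resorufin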
WT IDH1 inh: qHTS for Inhibitors of mutant isocitrate dehydrogenase 1 (IDH1): Cherrypicks in WT IDH1 | actives 9% (n = 750) | WT IDH1 enzyme, NADPH diaphorase/resazurin fluorescence | shares compounds with mIDH1 inhibitor | Potency, µM (doses to about 115 µM), without a hit: at the top dose activity change, negative = inhibition, hits mostly inhibitors;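 note: potency is the fitted concentration of half-maximal effect; 0% = full WT IDH1 enzyme control and full inhibition = no enzyme wells; nearly all actives have a fitted effect of over 55% in size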
Target sequence (O75874 whole entry, looked up): as the sequence (O75874 whole entry R132H, stated change not applied) above, with H132R counted along it
mIDH1 confirm: qHTS for Inhibitors of mutant isocitrate dehydrogenase 1 (IDH1): Confirmation of Cherrypicks; shares compounds with mIDH1 inhibitor; IDH1 R132H enzyme, NADPH diaphorase/resazurin fluorescence; Potency, µM (doses to about 76.6 µM), without a hit: top-dose activity change, negative = inhibition, most hits filed as inhibitors; actives 83% (n = 750); AID 624002, 2012; note: potency is the fitted concentration of half-maximal effect; nearly all actives have a fitted effect of over 50% in size
* marks the source's active call; other numbers are inactive results; i = inactive; ? = inconclusive; . = not tested or not shown. Unless noted, calls come from the whole dose curve; as a rule, active = well fitted curve in the direction sought with a large enough effect; inconclusive = small, poorly fitted or top-dose-only effect, or another doubt; inactive = no such curve, though single readings can be large; an effect the other way counts as inactive or inconclusive.

SMILES | ClpP mod | RGS4 inh | mIDH1 inhibitor | LDHA block | Mito fusion act | S-ASM inh | Resorufin autofl | WT IDH1 inh | mIDH1 confirm
CCOC(=O)C1=C(c2ccccc2)NC(SCC)=C(C#N)C1c1cccnc1 (stereo not drawn) | 1.5% | -4.3% | ? | 1.7 | 2.2% | 4.5% | -1.2 | -0.3% | 15.8µM*
O=C(NCc1ccc2c(c1)OCO2)c1cccc(Oc2ccnc(-c3ccc(F)cc3)n2)c1 | . | . | . | -2.3 | . | . | . | . | .
Cc1nnc(NC(=O)c2oc3ccccc3c2C)s1 | -1.5% | 6.6% | 0.0% | -7.9 | 0.5% | 1.1% | . | . | .
CC(Nc1ccc2oc(C(C)(C)C)nc2c1)c1nc(C(C)(C)C)no1 (stereo not drawn) | . | . | . | 8.9 | . | . | . | . | .
Cc1ccc(C(CNC(=O)c2cc(-c3cccs3)on2)N2CCOCC2)cc1 (stereo not drawn) | . | . | . | -0.2 | . | . | . | . | .
CC(=O)c1cccc(NCC(=O)c2ccc(C)c([N+](=O)[O-])c2)c1 | . | -42.3% | 16.5µM* | 3.2 | -3.4% | -2.2% | 4.5 | 258.7% | 39.8µM*
Cc1ccc(CN2C(=O)c3ccccc3NC2c2ccccn2)cc1 (stereo not drawn) | . | -10.0% | -2.4% | -1.0 | 6.1% | 88.2% | . | . | .
COc1ccc(C2c3c(n(C)c4ccccc34)C(=O)N2CC(=O)Nc2ccc(F)cc2)cc1 (stereo not drawn) | ? | -11.7% | -4.4% | -7.7 | . | . | . | . | .
CCOc1ccc(NC(=O)CN2C(=O)C(c3ccccc3)=NC23CCC(C)CC3)cc1 (stereo not drawn) | 0.9% | 10.7% | 22.4µM* | -4.5 | . | . | 1.6 | 2.7% | 15.8µM*
C[C@@H]1C[C@H]2[C@@H]3CCC4=CC(=O)C=C[C@]4(C)[C@@]3(Cl)[C@@H](O)C[C@]2(C)[C@@]1(OC(=O)c1ccco1)C(=O)CCl | 0.1% | -1.3% | 35.5µM* | -20.1 | 4.2% | -2.0% | 0.2 | 12.1% | 8.91µM*
O=C(NC1CCCCC1)C(c1ccc(Cl)cc1)N(C(=O)c1cnccn1)c1ccc2c(c1)OCO2 (stereo not drawn) | -0.6% | 7.4% | ? | 1.0 | -1.7% | 1.6% | -7.2 | -10.6% | ?
CCN(CC)c1ccc(/C=N/NC(=O)Cc2nnc(NC(=O)Nc3ccccc3)s2)cc1 | . | 12.6% | 4.14µM* | -4.8 | -4.9% | i | -7.9 | -8.3% | 6.31µM*
Cc1cc(C(C)(C)C)oc1C(=O)NCCCNC(=O)c1oc(C(C)(C)C)cc1C | 0.2% | -4.3% | ? | -3.9 | -0.1% | -2.3% | -3.5 | ? | 11.2µM*
CCOC(=O)c1c[nH]c2cc(Br)c(Br)cc12 | . | . | . | 8.4 | . | . | . | . | .
CCOC(=O)CSC1=NC(=O)/C(=C/c2ccc(Br)cc2)S1 | . | -24.8% | ? | -11.4 | -19.2% | 7.9% | 1.2 | 70.8µM* | 35.5µM*
